The record followed here is PubChem BioAssay (NCATS).

Results filed as inconclusive are left out. Active and inactive are the calls of the source. Unless noted, calls come from the whole dose curve; as a rule, active = well fitted curve in the direction sought with a large enough effect; inconclusive = small, poorly fitted or top-dose-only effect, or another doubt; inactive = no such curve, though single readings can be large; an effect the other way counts as inactive or inconclusive.

Assay [1] can be described thus: qHTS to identify inhibitors of the type 1 interferon - major histocompatibility complex class I in skeletal muscle: primary screen against the NCATS Pharmaceutical Collection (AID 1347407).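 Note: luminescence of HiBiT knocked into endogenous HLA-B as interferon-induced MHC class I level.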 The settings on record: human skeletal muscle cells, IFN-b-induced MHC-I HiBiT luminescence, 24 h; series mostly up to 45.9 µM. The method in brief: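 HLA-B HiBiT myoblasts, dexamethasone-free growth medium + 4 ng/ml IFN-b; compounds pinned 1 h after seeding, […] from 46 uM; 24 h, 37 C, 5% CO2; lytic HiBiT detection, 10 min RT, luminescence.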
For orientation: Quantitative high-throughput screening tests each substance at several concentrations.

Assay [2] deals with Protein phosphatase 1D (Homo sapiens) (UniProt O15297). Description: RapidFire Mass Spectrometry qHTS Assay for Modulators of WT P53-Induced Phosphatase 1 (WIP1) (AID 1347424). As to conditions: WIP1 dephosphorylation of phosphopeptide, RapidFire MS; series mostly up to 63 µM. The method in brief: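 RapidFire MS readout of dephosphorylated VEPPL-S-QETFS product, with 1 uM isotope-labelled peptide standard. Reaction: 10 nM WIP1, 2 uM phosphopeptide substrate, 5 min, room temperature, after 1 h compound preincubation; stopped with 0.5% formic acid.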

For assay [3] the target is unchanged. The experiment in a line: Rhodamine-PBP qHTS Assay for Modulators of WT P53-Induced Phosphatase 1 (WIP1) (AID 1347425). As to conditions: recombinant WIP1, Rhodamine-PBP phosphate fluorescence, real-time; series mostly up to 57.5 µM. The method in brief:
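5 nM WIP1 + 10 uM Rh-PBP, 50 mM Tris pH 7.5, 30 mM MgCl2, 1 mM TCEP, 0.1 mM EGTA, BSA; cpds pinned, 1 hr RT; + 10 uM phosphopeptide; fluorescence 1-min reads x 11 min; delta = f1 - f0.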

Assay [4] in a line: Primary qHTS for inhibitors of La Crosse Virus (LACV) - induced cell death in SH-SY5Y cells (AID 1508616).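 Note: top concentration of the series differs between compounds; higher means more rescue of cells from virus-induced death.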 As to conditions: SH-SY5Y LACV cytopathicity rescue, ATP luminescence, 6 d; series mostly up to 4.29 µM. The method in brief:
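SH-SY5Y, 6000 cells/well; cpd via pin tool in DMSO; LACV 0.01 MOI; 6 d 37C 5% CO2; ATPLite, 5 min RT; luminescence normalized to ±virus DMSO controls.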

In assay [5] the target is Calcium and integrin-binding protein 1 (Homo sapiens) (UniProt Q99828). Description: Primary qHTS for Identification of Calcium Integrin Binding Protein 1 (CIB1) Competitor (AID 1508620). Note: potency is the fitted concentration of half-maximal effect. The settings on record: CIB1-GST / FITC-alphaIIb peptide fluorescence polarization; series mostly up to 114 µM. The method in brief:
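Fluorescence polarization competition: GST-tagged CIB1 (1 uM final) preincubated with compound 15 min at room temperature, then FITC-labelled alphaIIb peptide (100 nM final) added. After 15 min at room temperature, polarization read at Ex 480/Em 540.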

Assay [6] can be described thus: Primary qHTS for inhibitors of SARS-S pseudo-typed particle cell entry (AID 1479145; calls by dose curve; note: nearly all actives have a fitted effect of over 45% in size). As to conditions: SARS-S pseudotyped particle cell entry, luciferase reporter; series mostly up to 57.1 µM.
The nature of assay [7]: Primary qHTS for Huh7 cytotoxicity: counterscreen for inhibitors of MERS-S pseudotyped particle cell entry (AID 1479147; calls by dose curve). The settings on record: cell viability read-out; series mostly up to 57.1 µM.
The nature of assay [8]: Primary qHTS for inhibitors of MERS-S pseudo-typed particle cell entry (AID 1479149; calls by dose curve; note: nearly all actives have a fitted effect of over 60% in size). As to conditions: MERS-S pseudotyped particle entry, luciferase; series mostly up to 57.1 µM.
Assay [9] in a line: Primary qHTS for Vero E6 cytotoxicity: counterscreen for inhibitors of SARS-S pseudo-typed particle cell entry (AID 1479150; calls by dose curve). As to conditions: cell viability; series mostly up to 57.1 µM.

Chain of Protein phosphatase 1D (Homo sapiens) (O15297 whole entry, looked up): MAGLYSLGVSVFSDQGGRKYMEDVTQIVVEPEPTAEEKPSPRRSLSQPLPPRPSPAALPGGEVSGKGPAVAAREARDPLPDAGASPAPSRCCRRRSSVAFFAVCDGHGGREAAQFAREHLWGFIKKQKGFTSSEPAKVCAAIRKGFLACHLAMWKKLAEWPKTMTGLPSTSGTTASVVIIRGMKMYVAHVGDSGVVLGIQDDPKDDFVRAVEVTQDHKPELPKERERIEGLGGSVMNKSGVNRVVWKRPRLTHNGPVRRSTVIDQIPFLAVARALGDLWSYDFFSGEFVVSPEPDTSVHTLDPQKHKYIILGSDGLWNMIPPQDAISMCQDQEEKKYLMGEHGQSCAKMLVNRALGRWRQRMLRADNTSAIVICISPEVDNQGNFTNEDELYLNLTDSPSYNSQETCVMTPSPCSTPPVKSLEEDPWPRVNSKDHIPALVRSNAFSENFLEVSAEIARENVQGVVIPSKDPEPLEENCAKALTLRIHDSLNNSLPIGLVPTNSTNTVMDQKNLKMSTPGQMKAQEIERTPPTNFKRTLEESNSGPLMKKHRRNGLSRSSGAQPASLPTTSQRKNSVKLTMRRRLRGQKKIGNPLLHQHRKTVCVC
Chain of Calcium and integrin-binding protein 1 (Homo sapiens) (Q99828 whole entry, looked up): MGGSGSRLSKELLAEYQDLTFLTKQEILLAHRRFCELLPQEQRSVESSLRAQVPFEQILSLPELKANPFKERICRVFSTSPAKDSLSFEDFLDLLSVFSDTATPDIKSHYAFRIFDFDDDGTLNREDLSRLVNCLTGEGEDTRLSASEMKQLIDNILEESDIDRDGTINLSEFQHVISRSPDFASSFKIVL

For the molecule `NNc1ccccc1`, the Potency entry in assay [1], in assay [2] and in assay [5] was “inactive” each time. Also, the outcome in [3] and in assay [4] was inactive.

As for `CCCCCCC(=O)CCCCCC/C=C/C[C@@H](O)[C@H](O)[C@@](N)(CO)C(=O)O`, the Potency result in assay [1], in assay [2] and in assay [5] was “inactive” throughout. Besides, the outcome in assay [3] and in assay [4] was inactive.

Consider `COc1cccc([C@@]2(O)CCCC[C@@H]2CN(C)C)c1`, for which the Potency entry in [1] and in [5] was “inactive” each time. Moreover, in assay [3], the result was inactive.

With `C#CC(O)(C=CCl)CC` (centres undefined), the Potency entry in assay [1], in [6], in assay [7], in [8], in [9] and in assay [5] was “inactive” each time. The result in assay [3] and in assay [4] was inactive.

Regarding `CN1C(=O)NC(=O)C(C)(C2=CCCCC2)C1=O` (centres undefined), the Potency entry in [1], in [7], in assay [8], in assay [9] and in assay [5] was “inactive” in each case. Moreover, the result in assay [3] and in [4] was inactive.

Turning to `O=C1OC(CCN2CCCCC2)OC1(c1ccccc1)c1ccccc1` (centres undefined), the Potency entry in [1] and in assay [5] was “inactive” throughout. Besides, the result in assay [3] and in assay [4] was inactive.

For the molecule `O=C(Nc1ccc(Br)cc1)c1cc(Br)cc(Br)c1O`, the Potency result in assay [1] and in assay [5] was “inactive” each time. The outcome in [3] and in assay [4] was inactive.

Consider `C[C@]12CC[C@@H]3c4ccc(OC(=O)N(CCCl)CCCl)cc4CC[C@H]3[C@@H]1CC[C@@H]2O`, for which the Potency result in assay [1], in assay [6], in assay [7], in assay [8] and in [9] was “inactive” throughout. The outcome in assay [3] and in assay [4] was inactive.

As to `CC(C(=O)c1ccccc1)N(C)C` (centres undefined), the Potency entry in assay [1], in assay [2] and in assay [5] was “inactive” in each case. Further, the outcome in [3] and in assay [4] was inactive.

As to `O=C1CN=C(c2ccccc2)c2cc([N+](=O)[O-])ccc2N1`, the Potency result in assay [1] and in assay [5] was “inactive” throughout. The result in assay [3] and in assay [4] was inactive.

Regarding `Nc1ccc([As](=O)(O)O)cc1`, the Potency result in assay [1], in [6], in assay [7], in [8], in [9] and in [5] was “inactive” throughout. The outcome in assay [3] and in assay [4] was inactive.

For `CCN(CC)C(=O)[C@@H]1C=C2c3cccc4[nH]cc(c34)C[C@H]2N(C)C1`, the Potency result in assay [1] and in assay [2] was “inactive” in each case. Further, the result in [3] was inactive. Also, the Potency in [5] is 63.1 µM (active).
